Experimental data reported in PubChem BioAssay (NCI).
About 83,000 compounds went through this panel and 20% of them were active in at least one assay; those are over-represented in the sample as a whole.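 Each cell line was grown in a 96-well plate and treated with one concentration of compound for 48 hours. Values below 10 were considered active.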 A number with no mark means an inactive call. Activity calls are given as the source filed them.

The compounds below were run on HL-60(TB) leukemia (assay: NCI-60 one-dose screen, 48 h (100 = growth as untreated, 0 = no growth, -100 = all killed)). Settings: 10 µM unless noted.

Structure (SMILES)	growth
CCCCN1CCCn2c1nc1c2c(=O)n(CCC)c(=O)n1CCC	109%
COc1ccc(-c2cn3ccnc3c(-c3ccc4ncn(C5CCCCC5)c4c3)n2)cc1	1.36% (active)
O=C(CN1N=C(c2ccc(F)cc2)CCC1=O)Nc1nccs1	95.3%
COc1ccc(C(=O)COc2cccc(/C=C3\COc4ccc5ccccc5c4C3=O)c2)cc1	72.1%
Cn1c(N)c(N=Cc2ccccc2)c(=O)n(C)c1=O	86.1%
CC(=O)Nc1ccc2oc(=O)ccc2c1	67.8%
Cn1c(N)c(N=Nc2ccc(S(=O)(=O)Nc3nccs3)cc2)c(=O)n(C)c1=O	94.6%
Oc1ccc(Cc2ccc(O)c(C3CC(c4ccc(Cl)cc4)=NN3)c2)cc1C1CC(c2ccc(Cl)cc2)=NN1 (stereo not drawn)	-23.6% (active)
CCn1cc(-c2ccnc3[nH]c(-c4cccc(CN(C)C)c4)cc23)c(-c2ccc(NC(=O)N(C)C)cc2)n1	-40.6% (active)
O=C1c2cccc3cccc(c23)C(=O)N1CCCCCN1CCN(CCCCCOc2ccc(-c3nc4ccc(N5CCOCC5)cc4[nH]3)cc2)CC1	3.01% (active)
COc1cc(NC(=O)Nc2cnc(Nc3ccc(N4CCOCC4)cc3)nc2Oc2ccc(F)cc2)cc(OC)c1	65.4%
Cc1cc(=O)n2n1-c1ccc(Cl)cc1NC(=O)C2	101%
CO[C@H](C(=O)[C@@H](O)[C@@H](C)O)[C@@H]1Cc2cc3cc(O[C@H]4C[C@@H](O[C@H]5C[C@@H](O)[C@H](O)C(C)O5)[C@H](O)C(C)O4)c(C)c(O)c3c(O)c2C(=O)[C@H]1O[C@H]1C[C@@H](O[C@H]2C[C@@H](O[C@H]3C[C@@H](OC)[C@H](O)C(C)O3)[C@@H](O)C(C)O2)C(O)(O)C(C)O1 (stereo partly drawn)	26.8%
CCOc1nc(-c2ccccc2)cc2c(O)c(C(=O)N/N=C/c3ccc(O)cc3O)[nH]c(=O)c12	19.7%
CCCCNC1=C(OCC)C(=O)c2ccccc2C1=O	101%
O=c1[nH][nH]c(=O)c2cc([N+](=O)[O-])ccc12	96.2%
CON1C(=O)CC[C@]2(C)[C@H]3CC[C@@H]4C([C@@]5(C)CCC(=O)O5)CC[C@@]4(C)[C@]3(C)CC[C@H]2C1(C)C (stereo partly drawn)	100%

Structure (SMILES)	growth
O=C1c2cccnc2C(=O)c2c1c(C(=O)OCCCN1CCOCC1)c1ccccn21	-3.63% (active)
CC(C)(C)OC(=O)CC1(O)CCCCC1	106%
CCC(=O)OC1=CN2C(=NC(c3ccc(N)cc3)=CC2c2cc(OC)c(OC)c(OC)c2)S1 (stereo not drawn)	36.5%
CCCCn1c(-c2ccc(C(=O)O/N=C(\N)c3ccc(OC)cc3)cc2)nc(-c2ccccc2)c1-c1ccccc1	-62.5% (active)
COc1ccc(-c2cc(-c3cc(OC)c(OC)c(OC)c3)nc(N3CCOCC3)c2C#N)cc1	51.4%
CC12O[C@H](C[C@@H](OC(=O)c3ccccc3)[C@H]1O)n1c3ccccc3c3c4c(c5c6ccccc6n2c5c31)C(=O)NC4=O	96.9%
COc1cc(-c2ccc[nH]2)[nH]c1/C=C1\N=C(C)C(C(=O)NC(C)C)=C1C	26.1%
COc1ccc(C2CC(c3cc(OC)c(OC)c(OC)c3)=NN2C(C)=O)cc1OCC(=O)Nc1nc2ccc(C(F)(F)F)cc2s1 (stereo not drawn)	79.1%
COc1ccc(S(=O)(=O)N2CCN(C)CC2)cc1NC(=O)c1[nH]c(C)c2c1CCCCC2=O	8.16% (active)
C/C(=C(/c1ccc(Cl)cc1)c1ccc(OCCN2CCCCC2)cc1)c1ccccc1	61.8%
CN1CC(c2ccc(Br)cc2)C(C(=O)c2ccc(Br)cc2)C12C(=O)Nc1ccccc12 (stereo not drawn)	98.4%
Cc1cc(C(O)CN(C)C)cc2c1ccc1cc(C(C)C)ccc12 (stereo not drawn)	-52.8% (active)
CCC(C)(C)c1ccc(Nc2ccc(Nc3ccc(C(C)(C)CC)cc3)cc2)cc1	47.5%
O=C1COCCN1c1ccc(NCc2cn(Cc3cccc4ccccc34)c3ccccc23)cc1	96.4%
O=C(N/N=C(\CS(=O)(=O)c1ccccc1)c1cc2cc(Br)ccc2oc1=O)c1ccccc1	119%
C[C@@]1(CO)[C@H](O)CC[C@@]2(C)[C@H]1CC[C@H]1C[C@@H]3C[C@@]12CC[C@@]3(O)COC(=O)CN	3.18% (active)
